Assay results: PubChem BioAssay (NCATS)
Several values for one entry are separate records, joined by “and”; a condition that tells them apart may be missing. Equal entries are not always repeated. Records with an inconclusive call do not appear. Where a structure was tested more than once in an assay, its records may differ in their call. Activity calls are given as the source filed them. Calls follow the shape of the dose curve; as a rule, active = well fitted curve in the direction sought with a large enough effect; inconclusive = small, poorly fitted or top-dose-only effect, or another doubt; inactive = no such curve, though single readings can be large; an effect the other way counts as inactive or inconclusive. Where a SMILES comes first, the peptide text is derived from it. The star is where a group is joined. Cbz = O=C(OCc1ccccc1)*; CH2Cl = ClC*

Key:
[1] = molecular target: Glutathione peroxidase 1 (Homo sapiens) (UniProt P07203); assay: Primary qHTS Assay for Inhibitors of Recombinant Selenoprotein Glutathione Peroxidase 1 (GPX1) (AID 1845191); also: nearly all actives have a fitted effect of over 65% in size; also: potency is read from the fitted curve at half-maximal effect; as to activity, negative = inhibition: % is scaled to controls: 0 for no effect and ±100 for the full control effect
Outline: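 10 nM GPX1 + cpd, 30 min RT; start w/ 1 mM GSH, 0.5 mM cumene hydroperoxide, 0.5 mM NADPH, 100 nM GR, 0.01% BSA; buffer 50 mM Tris-HCl pH 7.5, 2 mM EDTA, 150 mM NaCl; Fl 340/450, 0 & 15 min.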

[2] = molecular target: Phospholipid hydroperoxide glutathione peroxidase GPX4 (Homo sapiens) (UniProt P36969); assay: Primary qHTS Assay for Inhibitors of Recombinant Selenoprotein Glutathione Peroxidase 4 (GPX4) (AID 1845192); also: nearly all actives have a fitted effect of over 65% in size; also: potency is read from the fitted curve at half-maximal effect; as to activity change, negative = inhibition: series mostly up to about 50 µM; % is scaled to controls: 0 for no effect and ±100 for the full control effect
Outline: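 NADPH consumption, followed by fluorescence at 340/450 nm between 0 and 15 min, reports GPX4 activity via coupled glutathione reductase (100 nM). Enzyme 200 nM was pre-exposed to compound 30 min; 0.5 mM cumene hydroperoxide and 1 mM GSH served as substrates.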

[3] = molecular target: Luciferin 4-monooxygenase (Photinus pyralis) (UniProt P08659); assay: Primary firefly luciferase (FLuc) qHTS assay for identification of artifact compounds. (AID 1845220); also: nearly all actives have a fitted effect of over 60% in size;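 as to activity change, negative = inhibition: series mostly up to about 54 µM; plate controls were DMSO vehicle for no effect and no enzyme for full effect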
Outline: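 Compounds sat 15 min at room temperature with 10 uM luciferin and 10 uM ATP (pH 7.6 Tris acetate). Firefly luciferase (10 nM final) was then added, and luminescence was read 5 min later. Data normalized to no-enzyme and DMSO controls were Hill-fitted.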

[4] = Primary fluorescence-based thiol-reactive (MSTI) qHTS assay for identification of artifact compounds. (AID 1845221); also: nearly all actives have a fitted effect of over 65% in size; also: potency is read from the fitted curve at half-maximal effect;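 as to activity change, negative = thiol reactive: series mostly up to about 54 µM; thiol-reactive compounds lower the probe fluorescence signal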
Outline: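 Probe: MSTI 4 uM, PBS pH 7.4, 2% DMSO. Incubation 1 h, RT, light-protected. Readout fluorescence 525/598 nm.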

[5] = test system: Nanoluciferase (engineered Oplophorus gracilirostris luciferase); assay: Primary Nanoluciferase (NLuc) qHTS assay for identification of artifact compounds. (AID 1845222);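 also: series mostly up to about 54 µM; 0% = DMSO and -100% = no enzyme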
Outline: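 Luminescence from secreted NLuc (filtered, 1:55-diluted S16 cell medium) read 5 min after Nano-Glo substrate; compounds preincubated 15 min, RT. Hill fits of inhibition normalized to DMSO and no-enzyme.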

[6] = Primary redox qHTS assay for identification of artifact compounds. (AID 1845223);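 also: 0% = DMSO and 100% = reference compound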
Outline: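 Amplex Red (25 uM) and HRP (250 mU/mL) in HBSS, with compounds for 15 min, then 250 uM DTT for 30 min, room temperature, dark. Fluorescence 525/598 nm read; normalized to DMSO and 10 uM DA3003; Hill fit.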

Chain of Phospholipid hydroperoxide glutathione peroxidase GPX4 (Homo sapiens) (P36969 whole entry, looked up): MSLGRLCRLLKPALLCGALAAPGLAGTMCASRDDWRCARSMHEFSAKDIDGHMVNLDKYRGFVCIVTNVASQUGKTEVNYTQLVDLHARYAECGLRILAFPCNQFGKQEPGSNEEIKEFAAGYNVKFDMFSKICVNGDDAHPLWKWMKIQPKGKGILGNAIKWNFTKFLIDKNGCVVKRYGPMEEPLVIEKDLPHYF
Chain of Glutathione peroxidase 1 (Homo sapiens) (P07203 whole entry, looked up): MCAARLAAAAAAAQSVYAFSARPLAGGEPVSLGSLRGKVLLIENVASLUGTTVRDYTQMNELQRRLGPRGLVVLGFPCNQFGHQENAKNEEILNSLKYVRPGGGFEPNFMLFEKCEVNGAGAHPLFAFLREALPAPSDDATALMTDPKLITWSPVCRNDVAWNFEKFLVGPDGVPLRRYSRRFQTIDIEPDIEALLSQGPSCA

COC(=O)c1cc2c(C(F)(F)F)cc(-c3ccccc3)cc2n1O
active: Potency [4] 2.67 µM
inactive: Potency [1] | Potency [2] | Potency [3] | Potency [5] | Potency [6]

Nc1nc2c(ncn2C2OC3COP(=O)(O)OC3C2O)c(=O)[nH]1 (centres undefined)
inactive: Potency [1] | Potency [2] | Potency [3] | Potency [4] | Potency [5] | Potency [6]

N#CC(CCCN1CCC(O)(c2ccc(Cl)cc2)CC1)(c1ccccc1)c1ccccc1
inactive: Potency [1] | Potency [2] | Potency [3] | Potency [4] | Potency [5] | Potency [6]

CC(=O)O[C@H]1CC[C@]2(C)[C@H]3CC[C@]4(C)Oc5oc(C)cc(=O)c5C[C@H]4[C@]3(C)CC[C@H]2C1(C)C
inactive: Potency [1] | Potency [2] | Potency [3] | Potency [4] | Potency [5] | Potency [6]

O=c1cc(N2CCOCC2)nc2c3ccccc3ccn12
inactive: Potency [1] | Potency [2] | Potency [3] | Potency [4] | Potency [5] | Potency [6]

C#CCCCn1cc(-c2cccc3c2N[C@H](C)CC(=O)N3)cn1
inactive: Potency [1] | Potency [2] | Potency [3] | Potency [4] | Potency [5] | Potency [6]

C=C1CC[C@@H]2[C@](C)(CO)[C@H](O)CC[C@@]2(C)[C@@H]1CC(O)C1=CCOC1=O (some centres undefined)
inactive: Potency [1] | Potency [2] | Potency [3] | Potency [4] | Potency [5] | Potency [6]

COc1ccc(-c2ccc3c(N4CCOCC4C)nc(N4CCOCC4C)nc3n2)cc1CO (centres undefined)
inactive: Potency [3] | Potency [4] | Potency [5] | Potency [6]
active: Potency [1] 18 µM | Potency [2] 10.1 µM

NC(N)=NC(=O)c1cnn(-c2cccc3ncccc23)c1C1CC1
inactive: Potency [1] | Potency [2] | Potency [3] | Potency [4] | Potency [5] | Potency [6]

C=C1C(=O)OC2/C=C(/C)C3=CC(=O)C(C)(CC(OC(=O)/C(C)=C/COC(C)=O)C12)O3 (centres undefined)
inactive: Potency [1] | Potency [2] | Potency [3] | Potency [5] | Potency [6]
active: Potency [4] 4.12 µM

CCOC(=O)C1(CCOc2ccccc2)CCN(Cc2ccc(O)c(Cl)c2)CC1
inactive: Potency [1] | Potency [2] | Potency [3] | Potency [4] | Potency [5] | Potency [6]

CCCC(CCC)C(=O)NCc1ccc2c(cnn2-c2ccccc2OC)c1
inactive: Potency [1] | Potency [2] | Potency [3] | Potency [4] | Potency [5] | Potency [6]

O=C(NCCCCN1CCN(c2cccc(Cl)c2Cl)CC1)c1cc2ccccc2s1
inactive: Potency [1] | Potency [2] | Potency [3] | Potency [4] | Potency [5] | Potency [6]

CC(C)C[C@H](NC(=O)CNC(=O)OCc1ccccc1)C(=O)N[C@@H](Cc1ccccc1)C(=O)CCl (Cbz-Gly-Leu-Phe-CH2Cl)
inactive: Potency [1] | Potency [2] | Potency [3] | Potency [4] | Potency [5] | Potency [6]

COc1cc(O)cc(OC2OC(CO)C(O)C(O)C2O)c1 (centres undefined)
inactive: Potency [1] | Potency [2] | Potency [3] | Potency [5] | Potency [6]
active: Potency [4] 9.47 µM

Cn1ncc(Cl)c1-c1cc(C(=O)N[C@H](CN)Cc2ccc(F)c(F)c2)sc1Cl
inactive: Potency [1] | Potency [2] | Potency [3] | Potency [4] | Potency [5] | Potency [6]

COC1CC(O[C@H]2CC[C@]3(C)C4CC[C@]5(C)C(C6=CC(=O)OC6)=CCC56OC46CC[C@@H]3C2)OC(C)C1O[C@@H]1O[C@H](CO[C@@H]2O[C@H](CO)[C@@H](O)[C@H](O)[C@H]2O)[C@@H](O)[C@H](O)[C@H]1O (some centres undefined)
inactive: Potency [1] | Potency [2] | outcome [3] inactive [at 11.6 µM] | activity change, negative = thiol reactive [4] 101% [at 11.5 µM] | activity, negative = inhibition [5] 0% [at 11.6 µM] | redox activity (% of DA3003) [6] 3.85% [at 11.5 µM]

C=C1CC[C@@H]2[C@](C)(CO)[C@H](O)CC[C@@]2(C)[C@@H]1C/C=C1/C(=O)OCC1OC(=O)/C(=C/CO)C(O)C[C@@H]1C(=C)CC[C@@H]2[C@](C)(CO)[C@H](O)CC[C@]21C (some centres undefined)
inactive: Potency [1] | Potency [2] | Potency [3] | Potency [4] | Potency [5] | Potency [6]

COc1ccc(NC(=O)C2C[C@H](C)CC[C@H]2C(C)C)cc1 (some centres undefined)
inactive: Potency [1] | Potency [2] | Potency [3] | Potency [4] | Potency [5] | Potency [6]

CC1(C)CC[C@]2(C(=O)O)[C@H](O)C[C@]3(C)C(=CCC4[C@@]5(C)CC[C@H](O[C@@H]6O[C@H](CO[C@@H]7OC[C@H](O)[C@H](O)[C@H]7O[C@@H]7OC[C@H](O)[C@H](O)[C@H]7O)[C@@H](O)[C@H](O)[C@H]6O)C(C)(C)C5CC[C@]43C)[C@@H]2C1 (some centres undefined)
inactive: Potency [1] | Potency [2] | outcome [3] inactive [at 11.6 µM] | activity change, negative = thiol reactive [4] 133% [at 11.5 µM] | activity, negative = inhibition [5] 1.1% [at 11.6 µM] | redox activity (% of DA3003) [6] 16.3% [at 11.5 µM]

O=C(NCCCn1ccnc1)c1cc(-c2ccco2)on1
inactive: Potency [1] | Potency [2] | Potency [3] | Potency [4] | Potency [5] | Potency [6]

CCCC1(CCC)CCC2(CCN(CCCN(CC)CC)C2)CC1
inactive: Potency [1] | Potency [2] | Potency [3] | Potency [4] | Potency [5] | Potency [6]

CC(C)(C)Sc1c(CC(C)(C)C(=O)O)n(Cc2ccc(Cl)cc2)c2ccc(OCc3ccc4ccccc4n3)cc12
inactive: Potency [1] | Potency [3] | Potency [4] | Potency [5] | Potency [6]
inactive and 8.06 µM (active): Potency [2]

O=C(Nc1cc(C(F)(F)F)ccc1N1CCCCC1)c1ccncc1
inactive: Potency [1] | Potency [2] | Potency [3] | Potency [4] | Potency [5] | Potency [6]

Cn1ncc2cc(-c3cnc(N)c(Cl)c3N3CCC4(CCNC4=O)CC3)ccc21
inactive: Potency [1] | Potency [2] | Potency [3] | Potency [4] | Potency [5] | Potency [6]

CCCCOc1ccc(S(=O)(=O)n2c(C)nc3ccccc32)cc1
inactive: Potency [1] | Potency [2] | Potency [3] | Potency [4] | Potency [5] | Potency [6]

O=S(=O)(NCc1ccccn1)c1ccc(Br)c2ccccc12
inactive: Potency [1] | Potency [2] | Potency [3] | Potency [4] | Potency [5] | Potency [6]

CCCn1ncc(CN2CCCC(C(=O)c3cccc(OC(C)C)c3)C2)c1C (centres undefined)
inactive: Potency [1] | Potency [2] | Potency [3] | Potency [4] | Potency [5] | Potency [6]

CC(C)(CO)c1cc2cc(NC(=O)C3(c4ccc5c(c4)OC(F)(F)O5)CC3)c(F)cc2n1CC(O)CO (centres undefined)
inactive: Potency [1] | Potency [2] | Potency [3] | Potency [4] | Potency [5] | Potency [6]

CC(C)(C)c1ccc2c(c1)CC[C@H]2NC(=O)Nc1cccc2[nH]ncc12
inactive: Potency [1] | Potency [2] | Potency [3] | Potency [4] | Potency [5] | Potency [6]

Clc1ccc(Nc2nc3ccccc3c3nc(C4CCCCC4)[nH]c23)cc1Cl
inactive: Potency [1] | Potency [2] | Potency [3] | Potency [4] | Potency [5] | Potency [6]

CC#CC(=O)Nc1ccc2ncnc(Nc3cccc(Br)c3)c2c1
inactive: Potency [1] | Potency [2] | Potency [3] | Potency [4] | Potency [5] | Potency [6]

O=C(Nc1ccccc1Cl)c1cnc2ccc(C3CCNCC3)cn12
inactive: Potency [1] | Potency [2] | Potency [3] | Potency [4] | Potency [5] | Potency [6]

C=CC(C)(C)c1[nH]c2ccccc2c1C[C@@H]1NC(=O)[C@H](C)NC1=O
active: Potency [4] 5.85 µM
inactive: Potency [1] | Potency [2] | Potency [3] | Potency [5] | Potency [6]

CC1OC(OC2C(O)COC(O[C@@H]3[C@@H](O)[C@@H](O)[C@H](OC4C(OC(=O)[C@]56CCC(C)(C)CC5C5=CCC7[C@@]8(C)C[C@H](O)[C@H](OC9OC(CO)C(O)C(O)C9O)[C@@](C)(CO)C8[C@H](O)C[C@@]7(C)[C@]5(C)CC6)OCC(O)C4O)O[C@H]3C)C2O)C(O)C(O)C1O (some centres undefined)
inactive: activity, negative = inhibition [1] -4.86% [at 9.52 µM] | activity change, negative = inhibition [2] -9.45% [at 9.73 µM] | activity change, negative = inhibition [3] -14.3% [at 11.6 µM] | activity change, negative = thiol reactive [4] 417% [at 11.5 µM] | activity, negative = inhibition [5] -5.56% [at 11.6 µM] | redox activity (% of DA3003) [6] 3.65% [at 11.5 µM]

Cc1cc(C(=O)Cn2cc(C#N)ccc2=O)c(C)n1Cc1ccccc1
inactive: Potency [1] | Potency [2] | Potency [3] | Potency [4] | Potency [5] | Potency [6]

C=C1C(=O)O[C@@H]2/C=C(\CO)CC/C=C(\CO)[C@H](OC(C)=O)C(OC(=O)C(C)CC)C12 (some centres undefined)
inactive: Potency [1] | Potency [2] | Potency [3] | Potency [4] | Potency [5] | Potency [6]

COC(=O)C1=CO[C@@H](O[C@@H]2O[C@H](CO)[C@@H](O)[C@H](O)[C@H]2O)[C@H]2[C@@H]1C=C[C@]21C=C([C@H](C)OC(=O)/C=C/c2ccc(O)cc2)C(=O)O1
inactive: Potency [1] | Potency [2] | Potency [3] | Potency [4] | Potency [5] | Potency [6]

Nc1nccc(-c2c(-c3ccc(F)cc3)ncn2C2CCCCC2)n1
inactive: Potency [1] | Potency [2] | Potency [3] | Potency [4] | Potency [5] | Potency [6]

CC(=O)NC[C@H]1CN(c2ccc(N3CCSCC3)c(F)c2)C(=O)O1
inactive: Potency [1] | Potency [2] | Potency [3] | Potency [4] | Potency [5] | Potency [6]

COc1ccc(CCCN2CCC(COC(c3ccccc3)c3ccccc3)CC2)cc1
inactive: Potency [1] | Potency [2] | Potency [3] | Potency [4] | Potency [5] | Potency [6]

CC(C)S(=O)(=O)NC[C@H](C)c1ccc(-c2ccc(CCNS(C)(=O)=O)cc2)cc1
inactive: Potency [1] | Potency [2] | Potency [3] | Potency [4] | Potency [5] | Potency [6]

C=C1C(=O)OC2C1CCC1(C)C(O)CC=C(C)C21 (centres undefined)
inactive: Potency [1] | Potency [2] | Potency [3] | Potency [5] | Potency [6]
active: Potency [4] 11.9 µM

CN(C)C(=O)NC1(c2ccccc2)CCN(CCC[C@]2(c3ccc(Cl)c(Cl)c3)CCCN(C(=O)c3ccccc3)C2)CC1
inactive: Potency [1] | Potency [2] | Potency [3] | Potency [4] | Potency [5] | Potency [6]
